The source of these data is ChEMBL document CHEMBL1157539, “Thousands of chemical starting points for antimalarial lead identification” (Nature, 2010).

Broadly, the Inhibition is how much of the control response was suppressed. The low end stands for a weak effect, the high end for a strong effect.

The test deals with Plasmodium falciparum. Briefly: GSK_TCMDC: Inhibition of Plasmodium falciparum 3D7 in whole red blood cells, using parasite LDH activity as an index of growth. Test compounds present at 2uM. Type of test: functional.
`CC(C)c1ccc(NC(=O)N[C@H]2CCN(CCCCCNC(=O)/C=C/c3ccc(Cl)c(Cl)c3)C2)cc1`: the Inhibition is on record as 100%. In the case of `Cl.O=C(Nc1ccc(C(=O)OCC2CCCN3CCCCC23)cc1)c1ccc([N+](=O)[O-])cc1` (configuration not stated) it was 95%; in that of `Cc1ccc2c(N/N=C/c3ccccc3[N+](=O)[O-])cc(C)nc2c1`, 100%; in that of `O=C(Nc1cccc(CN2CCCN(Cc3cccnc3)CC2)c1)c1cc2ccccc2s1.O=C(O)C(F)(F)F`, 92%. Under `CCOc1cc(Cc2cnc(N)nc2N)cc(OCC)c1O` stands 89%. In the case of `O=C(O)C(F)(F)F.O=[N+]([O-])c1cccc(CNCC2CCN(Cc3ccc(-c4ccccc4)cc3)CC2)c1` it was 100%; in that of `CCCNCc1c(O)ccc2c(CNCCC)c(O)ccc12.Cl`, 100%; in that of `CC(=O)N(C)c1ccc(C(=O)Nc2cccc(-c3cccc(-c4nc5cccc(C)c5[nH]4)c3)c2)cc1`, 89%.

The compound `Cc1cc(C(=O)CSc2nc3ccccc3n2-c2ccccc2)c(C)n1C1CCS(=O)(=O)C1` (configuration not stated) showed an Inhibition of 92%. Under `CN1CCC[C@@H](Oc2cc3c(cc2Br)CCN3C(=O)Nc2ccc(-c3ccncc3)c(Cl)c2)C1` stands 99%; under `COC(=O)c1cc2cccc(NC[C@@H](C)NC[C@H](O)c3cccc(Cl)c3)c2[nH]1`, 98%; under `COc1ccccc1/C=C/C(=O)NCCC1CCN(CCCCCNC(=O)/C=C/c2ccc(Cl)c(Cl)c2)CC1`, 94%.

In the case of `CCn1nc(C(=O)NC2CCOc3ccccc32)c2ccccc2c1=O` (configuration not stated), the Inhibition worked out at 86%. In the case of `CC(C)[C@@H](NC(=O)NC1CCC(CCN2C3CCC2CC(OC(=O)C(CO)c2ccccc2)C3)CC1)C(O)(c1ccccc1)c1ccccc1` (some centres not stated) it was 96%; in that of `O=C(NCCCCCN1CCC(c2c[nH]c3ccccc23)C1)Nc1ccc(Cl)c(Cl)c1` (configuration not stated), 95%. In the case of `O=C(CNC(=O)c1ccc(O)cc1)Nc1cccc(-c2cccc(-c3nc4cc(C(F)(F)F)ccc4[nH]3)c2)c1` it was 96%. In the case of `CCCCN(Cc1cnccc1-c1ccc(Br)cc1)c1ccc(C(O)(C(F)(F)F)C(F)(F)F)cc1.O=C(O)C(F)(F)F` it was 87%.

For the compound `Cc1c(CN2CCC(N3CCC(C(=O)NC4CC4)CC3)CC2)[nH]c2c(Cl)cccc12`, the Inhibition came out at 92%. In the case of `CC(C)c1ccc(CN2CCCCC(NC(=O)c3cc(-c4ccccc4F)cs3)C2)cc1.O=C(O)C(F)(F)F` (configuration not stated) it was 99%; in that of `COc1ccc2[nH]cc(C3CCN(CCCCCNC(=O)c4ccc(-c5ccccc5)cc4)CC3)c2c1`, 96%. In the case of `CCOC(=O)c1ccc(NC(=O)Nc2ccc(-c3cccc(-c4nc5cc(F)ccc5[nH]4)c3)cc2)cc1` it was 100%; in that of `CN(C)CCn1c(=N)n(CC(O)c2ccc(Cl)c(Cl)c2)c2ccccc21.Cl` (configuration not stated), 99%. Under `Cc1cc(C)c2cc(CNCCCNc3nc4ccccc4[nH]3)[nH]c2c1` stands 100%; under `N#Cc1cc(C(=O)c2cc(Br)ccc2O)cn(C2CCCCC2)c1=O`, 89%. As for `O=C(/C=C/c1ccc(Cl)cc1)NCCCCCN1CCC(C(=O)Nc2ccc(Cl)cc2)CC1`, the Inhibition is reported as 99%. In the case of `CC(=O)c1ccc(NC(=O)NNC(=O)c2ccc(CCN3CCC(c4nc(COCC(F)(F)F)c(-c5ccc(F)cc5)o4)CC3)cc2)cc1` it was 96%. Under `Cc1cc(N2CCCC2)nc(Nc2ccc(NC(=O)C(C)C)cc2)n1` stands 97%; under `Nc1c2c(nc3ccc(Oc4ccc(Br)cc4Br)cc13)CCCC2`, 99%. In the case of `Cc1cc(C)c(S(=O)(=O)N2CCCCC(c3cccc(C(F)(F)F)c3)=N2)c(C)c1` it was 94%. `COC[C@H]1CCCN1Cc1ccc(-c2ccc(-c3nc4ccccc4[nH]3)s2)cc1` had an Inhibition of 95%. In turn, `Br.CCCCCCCCc1c(C)nc(C)c(Br)c1O` had an Inhibition of 96%.

The compound `N=C(N)c1ccc(NCc2cccc(C(=O)O)c2)cc1.O=C(O)C(F)(F)F` displayed an Inhibition of 84%. `CN(CCCCCN1CCC(NC(=O)Nc2ccc(Oc3ccccc3)cc2)C1)C(=O)/C=C/c1ccc(Cl)c(Cl)c1` (configuration not stated): the Inhibition came to 98%. With `O=C(c1c(-c2[nH]c3ccccc3c2C(=O)C(F)(F)F)[nH]c2ccccc12)C(F)(F)F`, the Inhibition was determined as 97%. `FC(F)(F)c1ccc2[nH]c(-c3ccc(-c4ccc(CNCCc5ccncc5)cc4)cc3)nc2c1.O=C(O)C(F)(F)F` showed an Inhibition of 100%.

`COC(=O)c1cccc(CNCc2ccc(-c3cccc(-c4nc5ccccc5[nH]4)c3)cc2)c1.O=C(O)C(F)(F)F`: the Inhibition worked out at 100%. Compound `CC(C)(C)c1ccc(C(=O)NC2CCC(CCN3CCc4ccc(S(C)(=O)=O)cc4CC3)CC2)cc1C(F)(F)F` (configuration not stated) had an Inhibition of 88%.
